High-throughput results from PubChem BioAssay.
IDE act – activators of human insulin-degrading enzyme in cells | HEK cells, FAbeta-B cleavage, fluorescence polarization; 0% vehicle, 100% cell-free pure enzyme wells | hit rate 0.073% among 340,000 | activation, % at 5.96 µM;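 active = activation above the mean of all tested compounds plus 3 SD, set per screening campaign, cut at about 17% in these data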
IDE inh – inhibits human insulin-degrading enzyme in HEK cells | inhibition, % at 5.59 µM | AID 434962 | P14735 | FAbetaB cleavage, fluorescence polarization | hit rate 0.41% among 320,000;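 active = percent inhibition above the average of all tested compounds plus 3 SD, set per screening campaign, cut at about 16% in these data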;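 note: IDE supplied by intact live HEK cells; FP after avidin binding of uncleaved biotin substrate so inhibition keeps polarization high; 0% = DMSO wells and 100% = 60 µM reference IDE inhibitor Ii1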
MCL1 BIM primary – disrupts human MCL1 binding to BIM-BH3 peptide | inhibition, % at 10.9 µM | hit rate 0.68% among 320,000 | GST-MCL1 / FITC-Bim-BH3 fluorescence polarization;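 active = inhibition above the mean inhibition of all tested compounds plus 3 SD, set per campaign, cut at about 40% in these data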;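 note: 0% = DMSO wells and 100% = unlabeled Bim-BH3 peptide control; higher means more loss of mP so more displacement of Bim peptide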
MEX-5 binding – C. elegans MEX-5 TCR-2 RNA binding activity. Q9XUB2. MEX-5/FITC-TCR2 RNA binding, fluorescence polarization; hits give low values. activity score (negative = inhibition of binding), % at 10 µM. hit rate 0.38% among 300,000. AID 1832;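 active = inhibition past about -25% in most replicates, and total fluorescence under double the plate's negative control median, limit read from the data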;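 note: 0% = DMSO and -100% = 5 µM competing unlabeled TCR2 RNA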
GLD-1 RNA inh – GLD-1-TGE RNA interaction inhibition (C. elegans); Q17339; purified GLD-1 + fluorescein TGE RNA, fluorescence polarization; inhibition, % at 5.96 µM; hit rate 0.44% among 320,000;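 active = percent inhibition above a per-plate cutoff, the plate mean of test compounds plus 3 SD, cut at about 30% in these data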;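 note: 0% = DMSO wells with GLD-1 and probe and 100% = wells lacking GLD-1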
Target sequence (Q17339 whole entry, looked up): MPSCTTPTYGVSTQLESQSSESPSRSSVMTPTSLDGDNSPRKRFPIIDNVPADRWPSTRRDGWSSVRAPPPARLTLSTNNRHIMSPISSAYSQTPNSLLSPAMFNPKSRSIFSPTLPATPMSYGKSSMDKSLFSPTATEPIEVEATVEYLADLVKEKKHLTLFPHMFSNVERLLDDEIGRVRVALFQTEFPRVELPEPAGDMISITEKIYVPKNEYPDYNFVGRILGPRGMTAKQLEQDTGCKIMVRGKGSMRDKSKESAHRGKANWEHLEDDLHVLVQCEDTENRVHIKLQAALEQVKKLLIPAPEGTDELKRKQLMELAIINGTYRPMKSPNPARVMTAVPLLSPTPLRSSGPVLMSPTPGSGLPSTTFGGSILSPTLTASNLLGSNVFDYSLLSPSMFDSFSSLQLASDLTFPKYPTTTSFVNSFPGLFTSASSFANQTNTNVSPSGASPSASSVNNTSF
BCLXL inh – inhibitors of human Bcl-xL | GST-Bcl-xL / FITC-Bim BH3 peptide fluorescence polarization | inhibition, % at 10.9 µM | hit rate 0.7% among 320,000 | AID 2129;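 active = inhibition above the mean of all tested compounds plus 3 SD, cutoff set per campaign, cut at about 30% in these data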;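 note: 0% = DMSO wells and 100% = unlabeled Bim-BH3 peptide competitor; inhibitors lower millipolarization by displacing the labeled peptide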
An asterisk follows results filed as active. A selection: hits, their analogues and other compounds. The true share with any hit is near 1.5%.

Results for Cn1c(SCc2ccccn2)nnc1-c1ccccc1 ?
IDE act: 6; IDE inh: -3; MCL1 BIM primary: 0; MEX-5 binding: 1; GLD-1 RNA inh: -2; BCLXL inh: 3

What do the screens show for `NC(=S)N/N=C/c1cccc(O)c1O`?
IDE act: 4; IDE inh: -1; MCL1 BIM primary: 14; MEX-5 binding: -38*; GLD-1 RNA inh: 1; BCLXL inh: 9

How did COc1ccc(C(=O)Nc2c(O)ccc3ccccc23)cc1 do in these assays?
IDE act: 1; IDE inh: 1; MCL1 BIM primary: 14; MEX-5 binding: -2; GLD-1 RNA inh: 2; BCLXL inh: 22

What do the screens show for `COc1ccc(NC(=O)Nc2c(O)ccc3ccccc23)cc1`?
IDE act: -2; IDE inh: 5; MCL1 BIM primary: 22; MEX-5 binding: -1; GLD-1 RNA inh: -3; BCLXL inh: 30*

Results for CCc1ccc(NC(=O)/C(C#N)=C/c2cc3ccc(C)cc3nc2N2CCOCC2)cc1 ?
IDE act: 1; IDE inh: 2; MCL1 BIM primary: -7; MEX-5 binding: -41*; GLD-1 RNA inh: 3; BCLXL inh: 1

What do the screens show for `O=C(O)CCCCCN1C(=O)/C(=C\c2ccc(-c3ccc(Cl)cc3)o2)SC1=S`?
IDE act: 7; IDE inh: -3; MCL1 BIM primary: -3; MEX-5 binding: -4; GLD-1 RNA inh: -6; BCLXL inh: -2

What do the screens show for `COC(=O)c1ccc(-c2csc(NC(=O)C3=COCCO3)n2)cc1`?
IDE act: -4; IDE inh: 4; MCL1 BIM primary: -6; MEX-5 binding: 0; GLD-1 RNA inh: 3; BCLXL inh: 2

How did Brc1ccccc1Cn1cnc2ccccc21 do in these assays?
IDE act: -1; IDE inh: 1; MCL1 BIM primary: 10; MEX-5 binding: 3; GLD-1 RNA inh: 3; BCLXL inh: 76*

Results for O=C(Nc1nnc(SCCN2CCOCC2)s1)C1CC(=O)N(c2ccc(F)cc2)C1 (stereo not given) ?
IDE act: -5; IDE inh: -3; MCL1 BIM primary: 2; MEX-5 binding: 2; GLD-1 RNA inh: -5; BCLXL inh: 4

How did CC1CN(CCN2CC(C)N(C=O)CC2C)C(C)CN1C=O (stereo not given) do in these assays?
IDE act: -1

How did COc1ccccc1NC(=O)c1sc2nc(Cc3ccccc3)cc(C(F)(F)F)c2c1N do in these assays?
IDE act: 3; IDE inh: 0; MCL1 BIM primary: -10; MEX-5 binding: -143*; GLD-1 RNA inh: -5; BCLXL inh: -6

What do the screens show for `CC(=O)Nc1c2c(nn1-c1cccc(Cl)c1)CS(=O)(=O)C2`?
IDE act: 2; IDE inh: 3; MCL1 BIM primary: -3; MEX-5 binding: 2; GLD-1 RNA inh: 3; BCLXL inh: 1

What do the screens show for `O=C(COc1cccc2cccnc12)Nc1cccc(S(=O)(=O)N2CCCC2)c1`?
IDE act: 30*; IDE inh: -3; MCL1 BIM primary: 7; GLD-1 RNA inh: -4; BCLXL inh: 4

Results for CCOC(=O)CC1C(=O)NCCN1C(=O)c1ccc(C)cc1 (stereo not given) ?
IDE act: 0; IDE inh: -3; MCL1 BIM primary: 6; MEX-5 binding: -1; GLD-1 RNA inh: 0; BCLXL inh: 5

Results for CC(=O)c1c(C)oc2c1cc(NS(=O)(=O)c1ccc(C(=O)O)cc1)c1ccccc12 ?
IDE act: 2; IDE inh: 3; MCL1 BIM primary: 1; MEX-5 binding: -2; GLD-1 RNA inh: 16; BCLXL inh: 8

What do the screens show for `CCN1C(=O)/C(=C2/C=Cc3ccccc3N2C)OC1=S`?
IDE act: 2; IDE inh: 6; MCL1 BIM primary: 5; MEX-5 binding: -28*; GLD-1 RNA inh: -3; BCLXL inh: 1

Results for CC(C)c1cc[n+](-c2nc([O-])sc2C=O)cc1 ?
IDE act: -5; IDE inh: 4; MCL1 BIM primary: 45*; MEX-5 binding: -22; GLD-1 RNA inh: 12; BCLXL inh: 42*

What do the screens show for `Cc1cc(=O)n2[nH]c(=O)c(N=Nc3ccccc3)c2[nH]1`?
IDE act: 1; IDE inh: 2; MCL1 BIM primary: 3; MEX-5 binding: -82*; GLD-1 RNA inh: 4; BCLXL inh: 4
